Results filed as inconclusive are left out. Where a call stands in place of a potency, no number is given. Active and inactive are the calls of the source. The call rests on the fitted dose curve; in most records, active means well fitted inhibition curve with a large enough effect; inconclusive means small, poorly fitted or top-dose-only effect; inactive means no such curve, though single readings can be large or run the other way.

A short description of this assay: Confirmation assay for measurement of the activity of small molecule inhibitors on Zika virus induced Caspase-3 activity in human iPSC derived neural progenitor cells (hNPCs). Conditions: hNPC ZIKV-induced caspase-3/7, Caspase-Glo luminescence, 6 h; series mostly up to 46.1 µM. The method, boiled down: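 Compound preincubated 1 h with hNPCs before addition of ZIKV (2 FFU/cell). Following 6 h at 37 C, Caspase-Glo 3/7 reagent added and luminescence recorded after 30 min at RT; data expressed as % activity (inhibition negative).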
Regarding `CO[C@H]1C(=O)[C@]2(C)[C@@H](OC)C[C@H]3OC[C@@]3(OC(C)=O)[C@H]2[C@H](OC(=O)c2ccccc2)[C@]2(O)C[C@H](OC(=O)[C@H](O)[C@@H](NC(=O)OC(C)(C)C)c3ccccc3)C(C)=C1C2(C)C`, the Potency result is “inactive”.
Under `COc1ccc2nc(NC(=O)Nc3ccccc3)sc2c1` stands 8690 nM (active); under `O=C(Nc1ncc([N+](=O)[O-])s1)c1cccs1`, 1230 nM (active); under `CCCC(=O)OC[C@@H](OC(=O)CCC)[C@@H](OC(=O)CCC)[C@H](Cn1c2nc(=O)[nH]c(=O)c-2nc2cc(C)c(C)cc21)OC(=O)CCC`, “inactive”.
Turning to `CC[C@]1(O)C[C@H]2CN(CCc3c([nH]c4ccccc34)[C@@](C(=O)OC)(c3cc4c(cc3OC)N(C=O)[C@H]3[C@@](O)(C(=O)OC)[C@H](OC(C)=O)[C@]5(CC)C=CCN6CC[C@]43[C@@H]65)C2)C1`, the Potency result was “inactive”.
The entry for `NC1CCC(Nc2nc(Nc3ccc(C(=O)N4CCCCC4)cc3)c3ncn(-c4cccc(F)c4)c3n2)CC1` (stereo not drawn) is “inactive”; for `COc1ccc(NC(=O)/C=C/c2ccc(Cl)cc2)cc1` it is 2450 nM (active).
Under `Cc1cccc(C#Cc2ccccc2)n1` stands 3460 nM (active); under `Cc1ccc(O)c(-n2nc3ccccc3n2)c1`, 4350 nM (active); under `COc1ccnc2c1CCCCC2S(=O)c1nc2ccccc2[nH]1` (stereo not drawn), “inactive”.
The figure for `O=C(Nc1ccc([N+](=O)[O-])cc1Cl)c1cc(Cl)ccc1O` is 1730 nM (active); for `CC(=O)Oc1ccccc1C(=O)Nc1ncc([N+](=O)[O-])s1` it is 1000 nM (active); for `Nc1ccc2c(c1)CN1C(=O)c3ccccc3C1=N2` it is 1900 nM (active).
For the molecule `COc1cc2nc(-c3ccc(N4CCN(C)CC4)cc3)nc(NCCN3CCOCC3)c2cc1OC`, the Potency result was “inactive”.
The entry for `Cc1c(C(=O)O)c(O)cc2c1C(=O)c1c(O)c([C@@H]3O[C@H](CO)[C@@H](O)[C@H](O)[C@H]3O)c(O)c(O)c1C2=O` is “inactive”; for `O=C(/C=C/c1ccc(O)cc1)c1ccc(O)cc1O` it is 1730 nM (active).
The entry for `CCN1CCC(n2cc(CNc3cc(Cl)c4ncc(C#N)c(Nc5ccc(F)c(Cl)c5)c4c3)nn2)CC1` is “inactive”; for `Oc1cc(O)cc(/C=C/c2ccc(O)c(O)c2)c1` it is 4890 nM (active).
Under `CN(C)c1cc(NC(=O)CNC(C)(C)C)c(O)c2c1C[C@@H]1C[C@H]3[C@H](N(C)C)C(=O)C(C(N)=O)=C(O)[C@@]3(O)C(=O)C1=C2O` stands “inactive”; under `Cc1ccc(O)c(N=Nc2ccccc2)n1`, 1230 nM (active).
Regarding `CC1(C)Cc2c(sc(NC(=S)NC(=O)c3ccccc3)c2C(=O)O)CO1`, the Potency entry is “inactive”.
The figure for `CCC(C(=O)O)c1ccc(N2Cc3ccccc3C2=O)cc1` (stereo not drawn) is 5480 nM (active); for `Cc1cccc(/C=C/c2ccccc2)n1` it is 8690 nM (active).
Under `C[C@@H](N)c1ccc(C(=O)Nc2ccnc3[nH]ccc23)cc1` stands “inactive”; under `Oc1ccc(/C=C/c2cc(O)cc(O)c2)cc1`, 6150 nM (active); under `CN1CC(=O)N2C(Cc3c([nH]c4ccccc34)[C@H]2c2ccc3c(c2)OCO3)C1=O` (stereo partly drawn), “inactive”.
The entry for `COc1cc(NC(C)CCCN)c2ncccc2c1` (stereo not drawn) is “inactive”.
`C=CCCCCCCCCC(=O)O`: the Potency result was “inactive”.

Values taken from PubChem BioAssay AID1224855 (National Center for Advancing Translational Sciences (NCATS), 2016).
